Measurements: PubChem BioAssay AID1159580 (chemical genetic matrix, 2015)
Among all 5,500 compounds or so, about 2,000 (36%) were called active. About 18% were inconclusive and are not listed. No stated cut-off is given here; in the data, active means normalized growth mostly below about 0.91 (no sharp cut-off); inconclusive means no clear call, values can overlap the other calls; inactive means mostly above about 0.92. Some of the results follow.

Test: chemical genetic growth profiling, strain panel (AID 1159580);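 further: tested at 20 µM; growth read once vehicle control cultures reached saturation at 30 °C; 1 = growth at the plate median or of vehicle wells; lower values mean less growth of the strain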
Conditions: growth OD

Measured: normalized growth

CC(=O)N[C@@H](Cc1c[nH]c2ccccc12)C(N)=O
inactive: S. cerevisiae deletion strains, locus YJR075W, strain HOC1, active compounds read low 0.959 | S. cerevisiae deletion strains, locus YKL009W, strain mrt4, active compounds read low 1.01 | S. cerevisiae deletion strains, locus YKL068W, active compounds read low 0.988 | S. cerevisiae deletion strains, locus YKL085W, strain MDH1 (second series), active compounds read low 1.01 | S. cerevisiae deletion strains, locus YKL085W, strain MDH1, active compounds read low 1.01 | S. cerevisiae deletion strains, locus YKL160W, strain elf1, active compounds read low 1.02 | S. cerevisiae deletion strains, locus YKL190W, strain CNB1, active compounds read low 0.979 | S. cerevisiae deletion strains, locus YKR001C, strain vps1, active compounds read low 1.01 | S. cerevisiae deletion strains, locus YKR026C, strain gcn3, active compounds read low 1.03 | S. cerevisiae deletion strains, locus YKR091W, strain srl3, active compounds read low 1.01 | S. cerevisiae deletion strains, locus YLL001W, strain dnm1, active compounds read low 1.03 | S. cerevisiae deletion strains, locus YLL026W, active compounds read low 1.02 | S. cerevisiae deletion strains, locus YLL041C, strain sdh2, active compounds read low 1.02 | S. cerevisiae deletion strains, locus YLR027C, strain aat2, active compounds read low 1.03 | S. cerevisiae deletion strains, locus YLR039C, strain RIC1, active compounds read low 0.972 | S. cerevisiae deletion strains, locus YLR058C, strain SHM2, active compounds read low 0.993 | S. cerevisiae deletion strains, locus YLR102C, strain apc9, active compounds read low 0.999 | S. cerevisiae deletion strains, locus YLR113W, strain HOG1, active compounds read low 1.01 | S. cerevisiae deletion strains, locus YLR221C, strain rsa3, active compounds read low 0.996 | S. cerevisiae deletion strains, locus YLR258W, strain gsy2, active compounds read low 1.02 | S. cerevisiae deletion strains, locus YLR262C, strain YPT6 (second series), active compounds read low 1.02 | S. cerevisiae deletion strains, locus YLR262C, strain YPT6, active compounds read low 0.938 | S. cerevisiae deletion strains, locus YLR268W, strain sec22, active compounds read low 0.96 | S. cerevisiae deletion strains, locus YLR320W, strain mms22, active compounds read low 1.01 | S. cerevisiae deletion strains, locus YLR330W, strain CHS5, active compounds read low 0.996 | S. cerevisiae deletion strains, locus YLR342W, strain FKS1 (second series), active compounds read low 1.07 | S. cerevisiae deletion strains, locus YLR342W, strain FKS1, active compounds read low 1.05 | S. cerevisiae deletion strains, locus YLR357W, strain rsc2, active compounds read low 1.04 | S. cerevisiae deletion strains, locus YLR370C, strain arc18, active compounds read low 1.02 | S. cerevisiae deletion strains, locus YLR371W, strain rom2, active compounds read low 1.01 | S. cerevisiae deletion strains, locus YLR384C, strain iki3, active compounds read low 1.03 | S. cerevisiae deletion strains, locus YLR418C, strain cdc73, active compounds read low 0.984 | S. cerevisiae deletion strains, locus YML016C, strain PPZ1, active compounds read low 0.995 | S. cerevisiae deletion strains, locus YML032C, strain rad52, active compounds read low 1 | S. cerevisiae deletion strains, locus YML120C, strain ndi1, active compounds read low 1.03 | S. cerevisiae deletion strains, locus YML124C, strain tub3, active compounds read low 1.01 | S. cerevisiae deletion strains, locus YMR058W, strain fet3, active compounds read low 0.997 | S. cerevisiae deletion strains, locus YMR078C, strain ctf18, active compounds read low 1 | S. cerevisiae deletion strains, locus YMR125W, strain sto1, active compounds read low 1.1 | S. cerevisiae deletion strains, locus YMR129W, active compounds read low 1.02 | S. cerevisiae deletion strains, locus YMR205C, strain PFK2, active compounds read low 1.02 | S. cerevisiae deletion strains, locus YMR223W, strain ubp8, active compounds read low 1.01 | S. cerevisiae deletion strains, locus YMR231W, strain pep5, active compounds read low 1.02 | S. cerevisiae deletion strains, locus YMR263W, strain SAP30, active compounds read low 0.955 | S. cerevisiae deletion strains, locus YMR307W, strain GAS1, active compounds read low 1.08 | S. cerevisiae deletion strains, locus YNL067W, strain RPL9B, active compounds read low 0.966 | S. cerevisiae deletion strains, locus YNL071W, strain lat1, active compounds read low 1.01 | S. cerevisiae deletion strains, locus YNL128W, strain TEP1, active compounds read low 0.94 | S. cerevisiae deletion strains, locus YNL153C, strain GIM3, active compounds read low 0.97 | S. cerevisiae deletion strains, locus YNL183C, strain NPR1, active compounds read low 0.914 | S. cerevisiae deletion strains, locus YNL209W, strain ssb2, active compounds read low 1.01 | S. cerevisiae deletion strains, locus YNL233W, strain BNI4, active compounds read low 0.993 | S. cerevisiae deletion strains, locus YNL248C, strain rpa49, active compounds read low 0.992 | S. cerevisiae deletion strains, locus YNL250W, strain rad50, active compounds read low 0.989 | S. cerevisiae deletion strains, locus YNL271C, strain bni1, active compounds read low 0.996 | S. cerevisiae deletion strains, locus YNL298W, strain CLA4, active compounds read low 0.994 | S. cerevisiae deletion strains, locus YNL307C, strain MCK1, active compounds read low 1.02 | S. cerevisiae deletion strains, locus YNL322C, strain KRE1 (second series), active compounds read low 1.03 | S. cerevisiae deletion strains, locus YNL322C, strain KRE1, active compounds read low 0.978 | S. cerevisiae deletion strains, locus YNR049C, strain mso1, active compounds read low 1.02 | S. cerevisiae deletion strains, locus YNR052C, strain pop2, active compounds read low 1.01 | S. cerevisiae deletion strains, locus YOL006C, strain TOP1, active compounds read low 0.943 | S. cerevisiae deletion strains, locus YOL012C, strain htz1 0.796 | S. cerevisiae deletion strains, locus YOL147C, strain pex11, active compounds read low 1 | S. cerevisiae deletion strains, locus YOR001W, strain rrp6, active compounds read low 1.04 | S. cerevisiae deletion strains, locus YOR061W, strain CKA2, active compounds read low 0.969 | S. cerevisiae deletion strains, locus YOR069W, strain VPS5, active compounds read low 1 | S. cerevisiae deletion strains, locus YOR070C, strain gyp1, active compounds read low 1.01 | S. cerevisiae deletion strains, locus YOR080W, strain dia2, active compounds read low 1.03 | S. cerevisiae deletion strains, locus YOR083W, strain WHI5, active compounds read low 1.03 | S. cerevisiae deletion strains, locus YOR106W, strain vam3, active compounds read low 1.01 | S. cerevisiae deletion strains, locus YOR136W, strain idh2, active compounds read low 1.01 | S. cerevisiae deletion strains, locus YOR144C, strain elg1, active compounds read low 0.995 | S. cerevisiae deletion strains, locus YOR184W, strain ser1, active compounds read low 1.02 | S. cerevisiae deletion strains, locus YOR231W, strain MKK1, active compounds read low 1.01 | S. cerevisiae deletion strains, locus YOR265W, strain rbl2, active compounds read low 1.03 | S. cerevisiae deletion strains, locus YOR270C, strain vph1, active compounds read low 1 | S. cerevisiae deletion strains, locus YOR290C, strain snf2, active compounds read low 1.01 | S. cerevisiae deletion strains, locus YOR316C, strain cot1, active compounds read low 1 | S. cerevisiae deletion strains, locus YPL051W, strain arl3, active compounds read low 1.02 | S. cerevisiae deletion strains, locus YPL055C, strain LGE1, active compounds read low 0.932 | S. cerevisiae deletion strains, locus YPL078C, strain atp4, active compounds read low 1.02 | S. cerevisiae deletion strains, locus YPL106C, strain sse1, active compounds read low 1.04 | S. cerevisiae deletion strains, locus YPL240C, strain hsp82, active compounds read low 1.02 | S. cerevisiae deletion strains, locus YPL241C, strain CIN2, active compounds read low 0.989 | S. cerevisiae deletion strains, locus YPL256C, strain CLN2, active compounds read low 0.999 | S. cerevisiae deletion strains, locus YPR119W, strain clb2, active compounds read low 1 | S. cerevisiae deletion strains, locus YPR141C, strain kar3, active compounds read low 0.981 | S. cerevisiae deletion strains, locus YPR163C, strain tif3, active compounds read low 1.01 | S. cerevisiae deletion strains, locus YPR167C, strain met16, active compounds read low 0.991 | S. cerevisiae deletion strains, strain wtn01, active compounds read low 1 | S. cerevisiae strains, strain wild type, active compounds read low 0.995
